High-throughput results as filed in PubChem.
The list is not random: actives were taken first. Their share in the collection is about 4.1%.
NALP1 inh – NALP1 inflammasome inhibitors in reconstituted yeast, colorimetric, S. cerevisiae, triplicate retest; S. cerevisiae NALP1/ASC/caspase-1 growth, X-gal OD620, 72 h; actives 0.61% (n = 280,000); AID 2071, 2009; inhibition, % at 10 µM; in the data active = inhibition mostly above about 24%, no sharp cut-off; inactive = mostly below about 32%
NLRP3 yeast inh – NALP3 inflammasome inhibitors in reconstituted yeast, primary screen, luminescence, uHTS | inhibition, % at 10 µM | actives 0.39% (n = 330,000) | Yeast reconstituted NLRP3/ASC/caspase-1, beta-gal luminescence, 24 h;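 active = inhibition of 50% or more; inactive = inhibition below 50%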;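 also: plate controls were induced DMSO wells for no effect and uninduced yeast grown without galactose for full effect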
tim10-1 inh – growth inhibitors of tim10-1 mutant yeast, primary screen, luminescence, uHTS; inhibition, % at 20 µM; S. cerevisiae tim10-1 ts strain growth, BacTiter-Glo, 24 h; actives 2.2% (n = 330,000); AID 463190, 2010;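 active = inhibition of at least 40%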;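 also: mutant grown at 25 °C; 0% = DMSO wells with yeast and 100% = wells holding no yeast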
tim23-1 inh – growth inhibitors of tim23-1 mutant yeast, primary screen, luminescence, uHTS. S. cerevisiae tim23-1 growth, BacTiter-Glo luminescence, 24 h. inhibition, % at 20 µM. actives 1.3% (n = 330,000). AID 463212, 2010;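 active = growth inhibition of the mutant yeast at or above 50%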;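 also: temperature-sensitive mutant grown at 25 °C; plate controls were DMSO-treated mutant yeast for no effect and medium wells lacking yeast for full effect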
TIM10 inh – growth inhibitors of isogenic TIM10 control yeast, primary screen, counter-screen for tim10-1 yeast inhibitor project, luminescence, uHTS. AID 463195, 2010. actives 1.4% (n = 330,000). inhibition, % at 10 µM. S. cerevisiae TIM10 strain growth, BacTiter-Glo luminescence, 24 h;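 active = inhibition of 40% or more at the single tested concentration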;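 also: wild-type TIM10 isogenic control strain grown at permissive 25 °C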
tim23-1 confirm – tim23-1 mutant yeast growth inhibitors, confirmation, luminescence, single concentration; shares compounds with tim23-1 inh; S. cerevisiae tim23-1 growth, BacTiter-Glo luminescence, 24 h; inhibition, % at 20 µM; actives 83% (n = 4,400); AID 463218, 2010;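 active = inhibition above about 39% in either of two replicate wells at 20 µM, limit read from the data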;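 also: temperature-sensitive tim23-1 mutant grown at 25 °C; 0% = DMSO wells with yeast and 100% = medium wells without yeast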
* marks the source's active call; other numbers are inactive results.

How did C=CCN1c2ccc(Br)cc2C(=O)CS1(=O)=O do in these assays?
NLRP3 yeast inh: 13; tim10-1 inh: 34; tim23-1 inh: 58*; TIM10 inh: 35; tim23-1 confirm: 54*

How did O=C(c1ccc(Oc2ccc([N+](=O)[O-])cc2)cc1)N1CCCCCC1 do in these assays?
NLRP3 yeast inh: 42; tim10-1 inh: 29; tim23-1 inh: 34; TIM10 inh: 5

What do the screens show for `COc1ccc(CCn2c(C(C)C)nc3oc4ccccc4c(=O)c3c2=O)cc1`?
NALP1 inh: -21; NLRP3 yeast inh: 16; tim10-1 inh: 4; tim23-1 inh: 51*; TIM10 inh: 1; tim23-1 confirm: 41*

How did O=C(CSCC(=O)N1CCN(c2ccccc2)CC1)Nc1nc(-c2ccc(Cl)s2)cs1 do in these assays?
NALP1 inh: 35; NLRP3 yeast inh: 26; tim10-1 inh: 7; tim23-1 inh: 9; TIM10 inh: 7

How did N#C/C(=C\c1cccc([N+](=O)[O-])c1)C(=O)NCc1ccc(Cl)cc1 do in these assays?
NALP1 inh: -13

Results for COc1ccccc1CCC(=O)Oc1ccccc1C#N ?
NALP1 inh: 10; NLRP3 yeast inh: 23; tim10-1 inh: 25; tim23-1 inh: 39; TIM10 inh: 26

What do the screens show for `C=CCS/C(N)=N\N=C\c1cc(Br)cc([N+](=O)[O-])c1O`?
NALP1 inh: 13; NLRP3 yeast inh: 31; tim10-1 inh: 11; tim23-1 inh: 55*; TIM10 inh: 17; tim23-1 confirm: 44*

What do the screens show for `CCC(C(=O)N(C(C)C)C(C)C)c1ccccc1` (stereo unspecified)?
NLRP3 yeast inh: 23; tim10-1 inh: 7; tim23-1 inh: -6; TIM10 inh: -7

Results for Cc1ccc(C(=O)N/C(=C\c2ccccc2F)c2nc(=S)[nH][nH]2)cc1 ?
NALP1 inh: 3; NLRP3 yeast inh: 18; tim10-1 inh: 22; tim23-1 inh: 21; TIM10 inh: 21

How did O=C(COC(=O)CNC(=O)c1ccc(Cl)cc1Cl)NCc1ccco1 do in these assays?
NLRP3 yeast inh: 19; tim10-1 inh: -17; tim23-1 inh: -5; TIM10 inh: -7

Results for Cn1c(SCC(=O)NNC(=O)c2ccc(Cl)cc2)nnc1-c1cccnc1 ?
NALP1 inh: -7; NLRP3 yeast inh: 15; tim10-1 inh: 5; tim23-1 inh: 1; TIM10 inh: -1

How did S=C(NCc1ccccc1)N/N=C/c1cccs1 do in these assays?
NALP1 inh: -3; NLRP3 yeast inh: 31; tim10-1 inh: 32; tim23-1 inh: 39; TIM10 inh: 34

Results for COc1ccc(/C=C2\SC(=S)N(CCCC(=O)N3CCOCC3)C2=O)cc1 ?
NALP1 inh: 6; NLRP3 yeast inh: 14; tim10-1 inh: 25; tim23-1 inh: 34; TIM10 inh: 8

How did CCCCC(=O)NC(c1ccc(C(C)C)cc1)c1ccc2cccnc2c1O (stereo unspecified) do in these assays?
NALP1 inh: 24; NLRP3 yeast inh: 21; tim10-1 inh: -20; tim23-1 inh: 58*; TIM10 inh: -23; tim23-1 confirm: 59*

What do the screens show for `O=c1c(C(c2ccccc2)c2c(O)nc3n(c2=O)CCS3)c(O)nc2n1CCS2`?
NALP1 inh: 42; NLRP3 yeast inh: 11; tim10-1 inh: -3; tim23-1 inh: 3; TIM10 inh: -1

Results for COCCC1CCCCN1C(=O)c1ccc2nc(Cc3ccccc3F)oc2c1 (stereo unspecified) ?
NALP1 inh: 16; NLRP3 yeast inh: 16; tim10-1 inh: 21; tim23-1 inh: 28; TIM10 inh: 0

What do the screens show for `c1cncc(CNc2ncnc3ccc(-c4ccc5c(c4)OCCO5)cc23)c1`?
NLRP3 yeast inh: -9; tim10-1 inh: 14; tim23-1 inh: 28; TIM10 inh: 7

How did COc1ccc(C(=O)N2CCc3ccc(NC(=O)c4ccccn4)cc3C2)cc1F do in these assays?
NALP1 inh: 14; NLRP3 yeast inh: 5; tim10-1 inh: 37; tim23-1 inh: 52*; TIM10 inh: 2; tim23-1 confirm: 40*
